# Compounds with a hit are over-represented: about 1.2% of the library has one in this group of screens.
# TSHR antagonist: blocks TSH signaling through the human TSH receptor; P16473; TSHR-expressing cells, TSH-stimulated cAMP HTRF, 2 h; active compounds read low; activity change, negative = inhibition, % at 11.5 µM; hit rate 0.2% among 330,000; AID 504810;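 active = activity change below a set negative limit, meaning inhibition stronger than a set level, cut at about -70% in these data; inconclusive = activity change between two set negative limits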; also: % is scaled to controls: 0 for no effect and ±100 for the full control effect
# Target sequence (P16473 whole entry, looked up): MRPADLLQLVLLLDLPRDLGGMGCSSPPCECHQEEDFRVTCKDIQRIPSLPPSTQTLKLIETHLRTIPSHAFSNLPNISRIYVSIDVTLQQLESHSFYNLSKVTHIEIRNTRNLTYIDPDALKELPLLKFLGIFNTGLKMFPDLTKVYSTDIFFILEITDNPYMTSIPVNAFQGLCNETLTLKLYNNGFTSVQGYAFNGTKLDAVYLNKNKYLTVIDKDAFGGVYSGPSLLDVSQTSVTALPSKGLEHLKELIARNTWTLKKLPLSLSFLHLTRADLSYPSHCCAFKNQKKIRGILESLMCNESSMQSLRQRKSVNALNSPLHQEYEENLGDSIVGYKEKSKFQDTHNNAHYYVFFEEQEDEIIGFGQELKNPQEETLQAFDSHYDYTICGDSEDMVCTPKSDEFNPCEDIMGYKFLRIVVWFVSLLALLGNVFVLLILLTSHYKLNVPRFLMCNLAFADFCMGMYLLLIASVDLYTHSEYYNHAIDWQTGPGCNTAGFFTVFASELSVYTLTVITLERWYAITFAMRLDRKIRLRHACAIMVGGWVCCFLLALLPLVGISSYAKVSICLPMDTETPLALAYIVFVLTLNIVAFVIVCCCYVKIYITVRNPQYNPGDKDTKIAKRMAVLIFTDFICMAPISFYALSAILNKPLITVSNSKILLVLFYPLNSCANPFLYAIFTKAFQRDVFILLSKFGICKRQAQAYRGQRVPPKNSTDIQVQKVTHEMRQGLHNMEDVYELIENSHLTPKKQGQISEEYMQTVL
#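 Inhibition of cAMP made by TSHR-expressing cells under TSH stimulation (4nM final, EC80; 2 h, 37 deg C) is quantified with a one-step lysis HTRF kit, anti-cAMP cryptate versus cAMP-d2.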
# CCT modulator: changes cytosolic chaperonin activity; purified chaperonin ATPase assay, HTRF ADP detection, 30 min; activity change, % (no concentration beside the values), hits read low; hit rate 0.3% among 360,000; AID 651819; in the data active = activity change below about -30%; also: % is scaled to controls: 0 for no effect and ±100 for the full control effect
#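 TRiC at 40 or 20 nM final (batch-dependent) in 30 mM Tris pH 7.4, 100 mM KCl, 5 mM MgCl2, 1 mM DTT, with compound at single 76 uM and 10 uM ATP, 30 min at 37 deg C. ADP detected by HTRF Transcreener, 665/615 ratio.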
# gsp ag: gsp mutant agonism; Potency, µM (series often up to 76.9 µM), inactives show top-dose activation (cAMP increase), actives largely listed as activators; gsp mutant cells, cAMP HTRF, 30 min; hit rate 0.13% among 340,000; active = well fitted activation curve with a large enough effect; inconclusive = small, poorly fitted or top-dose-only effect, or another doubt; inactive = no such curve, though single readings can be large or run the other way; cell line not stated here;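 also: phosphodiesterase inhibitor Ro 20-1724 added with compounds to block cAMP breakdown; potency is read from the fitted curve at half-maximal effect; nearly all actives have a fitted effect of over 60% in size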
#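 Cells stably selected in G418 were plated at 2000/well, grown 16-24 hr, then given compounds in DMSO with the PDE inhibitor […] (300 uM solution added) for 30 min at 37C; cAMP was read by HTRF.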
# gsp antagonist: antagonists of gsp mutant (McCune-Albright syndrome); AID 624288; Potency, µM (top dose mostly 76.9 µM), inactives show at the highest dose activity change, negative = inhibition, hits mostly inhibitors; hit rate 0.4% among 340,000; gsp-mutant cells, cAMP HTRF, 30 min; calls by dose curve; cell line not stated here;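 also: intracellular cAMP measured with PDE inhibitor Ro 20-1724 present during compound exposure; potency is read from the fitted curve at half-maximal effect; % is scaled to controls: 0 for no effect and ±100 for the full control effect; nearly all actives have a fitted effect of over 65% in size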
#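 HTRF cAMP measurement after 30 min RT detection following 30 min, 37C compound treatment alongside […] (added as 300 uM solution) in G418-selected cells seeded at 2000/well and grown 16–24 h.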
# uPA generation: inhibitors of cell surface uPA generation. cell surface uPA generation assay, qHTS. hit rate 0.31% among 330,000. Potency, µM (series often up to 38.3 µM), for the others: at the highest dose activity change, negative = inhibition, most hits filed as inhibitors. AID 540303; active = well fitted inhibition curve with a large enough effect; inconclusive = small, poorly fitted or top-dose-only effect; inactive = no such curve, though single readings can be large or run the other way; tested in mouse RAW 264.7 cells; also: potency is read from the fitted curve at half-maximal effect; % is scaled to controls: 0 for no effect and ±100 for the full control effect; nearly all actives have a fitted effect of over 55% in size
# MmCpn inh: blocks the Methanococcus maripaludis chaperonin Mm-Cpn | AID 504842 | Potency, µM (series often up to 76.9 µM), without a hit: top-dose activity, negative = inhibition, hits mostly inhibitors | hit rate 0.031% among 330,000 | purified Mm-Cpn ATPase, ADP Transcreener TR-FRET; active = well fitted inhibition curve with a large enough effect; inconclusive = small, poorly fitted or top-dose-only effect; also: potency is read from the fitted curve at half-maximal effect; % is scaled to controls: 0 for no effect and ±100 for the full control effect; nearly all actives have a fitted effect of over 80% in size
#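 TR-FRET (320 nm excitation; 590 and 665 nm emission) reports ADP made from 10 uM ATP by 25 nM enzyme; compounds were preincubated 10 min, reaction run 30 min, both at 37°C.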
# Numbers without * were called inactive; ? = inconclusive; · = not tested or not shown; [ ] = remark or other dose.
SMILES,TSHR antagonist,CCT modulator,gsp ag,gsp antagonist,uPA generation,MmCpn inh
CC(C)(C)OC(=O)N(Cc1ccccc1)Cc1cccc(OCc2cccc(NC(=O)c3ccccc3)c2)c1,·,-3,·,-3%,-9%,·
COc1ccc(C(NC(C)=O)c2cc(Cl)c3cccnc3c2O)cc1 (centres undefined),-11,1,?,14%,6.3µM*,-5%
Cc1noc(COc2ccccc2OCC(N)=O)c1Cl,7,-3,-4%,-2%,0%,-1%
CCOC(=O)N1CCN(C(=O)C2CCN(S(=O)(=O)c3ccc(OC)cc3)CC2)CC1,1,0,-17%,-4%,14%,-3%
CCCCSc1nc2sc3c(c2c(=O)n1-c1ccc(C)cc1)CCN(C)C3,-74*,-7,-3%[15.4 µM],-24%,0%,-2%
CCOc1ccc(N(CC(=O)N/N=C(\C)c2cccc(NC(C)=O)c2)S(=O)(=O)c2ccccc2)cc1,-6,-2,-6%,?,-1%,1%
COc1ccc(OC)c2sc(N(CCCN(C)C)C(=O)c3ccc(S(=O)(=O)N4CCc5ccccc5C4)cc3)nc12,2,·,·,·,·,-2%
COc1cc2c(c(OC)c1OC)-c1ccc(N(C)CC(OC)OC)c(=O)cc1[C@@H](NC(C)=O)CC2,16,0,-23%,4%,-17%,1%
COC(=O)c1ccc(NC(=O)Nc2ccc(F)cc2)cc1,-11,-5,?,-11%,-5%,1%
N#C/C(=C\c1ccc(O)c(O)c1)C(=O)N1CCc2ccccc21,0,1,·,?,3.5µM*,2%
CCCc1cc(=O)oc2c3c(c4c(c12)OC(C)(C)C=C4)OC(C)C(C)C3O (centres undefined),-7,-2,6%,?,1.4µM*,-1%
COc1ccc(-c2oc3ncn4nc(Cc5ccccc5)nc4c3c2-c2ccc(OC)cc2)cc1,2,-3,-36%,10µM*,-5%,-5%
CN1CCN(c2nc3c(c(=O)[nH]c(=O)n3C)n2Cc2ccc([N+](=O)[O-])cc2)CC1,3,-76*,2%,-8%,10%,1%
CC(=O)c1cc(F)c(N2CCN(C(=O)Cc3ccccc3)CC2)cc1C,15,-1,-5%,-1%[15.4 µM],1%,-4%
OCCNCCCCSc1ccc(Cl)cc1,-6,0,7%,0%,8.9µM*,0%
O=C(CSc1ncnc2c1oc1ccccc12)Nc1ccccc1C(F)(F)F,27,-5,32µM*,25%,1%,-10%
CC(=O)N1c2c(cc(Br)cc2S(=O)(=O)Nc2c(C)n(C)n(-c3ccccc3)c2=O)CC1C (centres undefined),2,-41*,-1%[15.4 µM],·,4%,1%
CCn1c(=O)n(CC)c2cc(N3CCCC3)c(NC(=O)c3c(F)cccc3F)cc21,-18,-2,4%,32µM*,-13%,1%
COC(=O)c1ccc(C2/C(=C(/O)c3ccc4c(c3)CC(C)O4)C(=O)C(=O)N2Cc2cccnc2)cc1 (centres undefined),0,0,?,9%,11%,-3%
CCCSC1=C(C#N)C2(CCCCC2)C(C#N)=C(N)N1,-20,-3,2%[15.4 µM],-19%,4%,0%
Cc1ccc(-c2nnc(SCC(=O)Nc3sc(C)c(C)c3C#N)n2C)cc1,-7,-1,-4%,-8%,2%,-1%
CCn1c2ccccc2c2nnc(SCC(=O)NCCOC)nc21,-3,-1,10µM*,4%,8%,-1%
COc1cccc(CNc2nccs2)c1O,18,-1,2%[15.4 µM],6%,0%,1%
CCOc1cc(C(=O)OC(C)C(=O)Nc2ccccc2OC)ccc1OCC(=O)N1CCOCC1 (centres undefined),·,-1,-1%,-24%,-9%,·
CCN(CC)CCCN1C(=O)C(O)=C(C(=O)c2ccc(C)o2)C1c1cccs1 (centres undefined),9,·,·,·,·,0%
CCOc1cc(N2CCOCC2)c(OCC)cc1NC(=O)c1cc(S(=O)(=O)N2CCOCC2)ccc1C,-82*,2,-1%,-30%,-3%,-1%
CN(CC(=O)Nc1nc2ccccc2s1)S(=O)(=O)c1ccc(Cl)cc1,-18,0,-7%,32µM*,4%,-1%
CCOc1ccc(/C=C/c2c([N+](=O)[O-])c(=O)n(C)c(=O)n2C)cc1,-3,-1,-3%,-6%,-19%,3%
CCCN1CCN(CCCNC(=O)c2cc3c(s2)-c2ccccc2OC3)CC1,-72*,-1,1%,3%,-21%,-7%
Cc1cccc(/C=C2\Sc3ccc(C(=O)NCC4CCCO4)cc3N(C)C2=O)c1 (centres undefined),-17,-1,35%,-9%,-8%,5%
